Test results reported in PubChem BioAssay (EPA / NIEHS).
Some structures have more than one record in an assay (separate samples or runs), and their calls can disagree. Activity calls are given as the source filed them. The calls were made as follows: active = hit-call score of the fitted dose curve at least 0.9, where 1 is the maximum; inactive = score below 0.9.

Legend:
[1] = read-out: Vascular cell adhesion molecule 1 (VCAM1), VCAM1 (gene 7412); experiment: BSK_hDFCGF_VCAM1: BioMAP Diversity Plus: hDFCGF Assay for Vascular cell adhesion molecule 1 (VCAM1) Biomarker Activity (AID 2283065); conditions: primary human foreskin fibroblasts; actives raise or lower the signal;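 as to AC50: VCAM-1 protein level quantified by ELISA after 24 h chemical exposure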
Procedure, shortened: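 ELISA readout of VCAM-1 on human dermal fibroblast primary cultures, 24 h after chemical exposure. Gain or loss of signal fitted in both directions against DMSO baseline.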

[2] = read-out: Plasminogen activator inhibitor-1 (PAI1), SERPINE1 (gene 5054); experiment: BSK_hDFCGF_PAI1: BioMAP Diversity Plus: hDFCGF Assay for Plasminogen activator inhibitor-1 (PAI1) Biomarker Activity (AID 2283066); conditions: primary human foreskin fibroblasts; actives raise or lower the signal
Procedure, shortened: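 PAI-1 levels in human dermal foreskin fibroblasts were quantified by ELISA 24 h after dosing, with gain or loss analysed against DMSO. Overt cytotoxicity was checked by sulforhodamine B total-protein staining in parallel cultures.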

[3] = read-out: Intercellular Adhesion Molecule 1 (ICAM1), ICAM1 (gene 3383); experiment: BSK_KF3CT_ICAM1: BioMAP Diversity Plus: KF3CT Assay for Intercellular Adhesion Molecule 1 (ICAM1) Biomarker Activity (AID 2283067); conditions: primary human keratinocytes with fibroblasts; actives raise or lower the signal
Procedure, shortened: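 Cell-surface ICAM-1 was measured by ELISA 24 h after dosing primary human skin keratinocytes co-cultured with fibroblasts. Parallel SRB staining tracked overt cytotoxicity. Gain or loss of signal was fitted relative to DMSO.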

[4] = read-out: Interferon-gamma inducible Protein 10 (IP10), CXCL10 (gene 3627); experiment: BSK_KF3CT_IP10: BioMAP Diversity Plus: KF3CT Assay for Interferon-gamma inducible Protein 10 (IP10) Biomarker Activity (AID 2283068); conditions: primary human keratinocytes with fibroblasts; actives raise or lower the signal
Procedure, shortened: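 ELISA read-out of IP-10 after 24 h chemical dosing of human skin primary co-culture (keratinocytes, foreskin fibroblasts). Gain or loss of signal relative to DMSO, bidirectional curve fit.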

[5] = BSK_KF3CT_SRB: Viability Assessment in the BioMAP Diversity Plus: KF3CT Assay (AID 2283069); conditions: primary human keratinocytes with fibroblasts
Procedure, shortened: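 Cytotoxicity was gauged by SRB staining (0.1% SRB, 10% TCA fixation, 560 nm) of parallel cultures at 24 h. The cells were primary human skin keratinocytes co-cultured with fibroblasts, and activity was fitted in both directions against DMSO.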

[6] = read-out: Interleukin-1 alpha (IL1a), IL1A (gene 3552); experiment: BSK_KF3CT_IL1a: BioMAP Diversity Plus: KF3CT Assay for Interleukin-1 alpha (IL1a) Biomarker Activity (AID 2283070); conditions: primary human keratinocytes with fibroblasts; actives raise or lower the signal
Procedure, shortened: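 IL-1a was detected by ELISA 24 h after chemical treatment of a co-culture of human skin keratinocytes and foreskin fibroblasts. Gain or loss of signal was fitted against the DMSO baseline.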

[7] = read-out: TIMP metallopeptidase inhibitor 2 (TIMP2), TIMP2 (gene 7077); experiment: BSK_KF3CT_TIMP2: BioMAP Diversity Plus: KF3CT Assay for TIMP metallopeptidase inhibitor 2 (TIMP2) Biomarker Activity (AID 2283071); conditions: primary human keratinocytes with fibroblasts; actives raise or lower the signal
Procedure, shortened: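 TIMP-2 measured by ELISA at 24 h in human keratinocyte/fibroblast primary co-cultures exposed to chemicals. Both increases and decreases were fitted against DMSO. Parallel cultures were stained with SRB for total protein as an overt-cytotoxicity check.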

[8] = read-out: Transforming growth factor beta 1 (TGFb1), TGFB1 (gene 7040); experiment: BSK_KF3CT_TGFb1: BioMAP Diversity Plus: KF3CT Assay for Transforming growth factor beta 1 (TGFb1) Biomarker Activity (AID 2283072); conditions: primary human keratinocytes with fibroblasts; actives raise or lower the signal
Procedure, shortened: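 ELISA quantifies TGF-b1 at 24 h post-dose in a primary human skin co-culture of keratinocytes and fibroblasts, with gain or loss judged against DMSO. Parallel SRB total-protein staining flags overt cytotoxicity.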

[9] = read-out: C-C motif chemokine 2 (Homo sapiens) (UniProt P13500); experiment: BSK_KF3CT_MCP1: BioMAP Diversity Plus: KF3CT Assay for Monocyte Chemoattractant Protein 1 (MCP1/CCL2) Biomarker Activity (AID 2283073); conditions: primary human keratinocytes with fibroblasts; actives raise or lower the signal
Procedure, shortened: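 ELISA read-out of MCP-1, 24 h post-dose, in primary human skin keratinocytes co-cultured with fibroblasts. Parallel SRB staining monitors cytotoxicity; changes fitted both directions relative to DMSO.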

[10] = read-out: urokinase plasminogen activator (uPA), PLAU (gene 5328); experiment: BSK_KF3CT_uPA: BioMAP Diversity Plus: KF3CT Assay for urokinase plasminogen activator (uPA) Biomarker Activity (AID 2283075); conditions: primary human keratinocytes with fibroblasts; actives raise or lower the signal
Procedure, shortened: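 ELISA read-out of uPA 24 h after dosing human skin keratinocytes co-cultured with foreskin fibroblasts. Signal change fitted both ways relative to DMSO; sulforhodamine B on parallel cultures marks overt cytotoxicity.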

CD40, CD40 (gene 958) = experiment: BSK_LPS_CD40: BioMAP Diversity Plus: LPS Assay for CD40 Biomarker Activity (AID 2283076); conditions: primary human HUVEC with PBMC; actives raise or lower the signal
Procedure, shortened: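 In the LPS system of human endothelial cells with peripheral blood mononuclear cells, CD40 levels were read by ELISA 24 h post-treatment. Signal changes in either direction were fitted against the DMSO baseline, with parallel SRB protein staining.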

[11] = BSK_LPS_SRB: Viability Assessment in the BioMAP Diversity Plus: LPS Assay (AID 2283079); conditions: primary human HUVEC with PBMC;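 also: total protein by sulforhodamine B absorbance as a cytotoxicity measure; measured one day after compound addition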
Procedure, shortened: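 SRB viability endpoint: cells fixed with 10% TCA, stained with 0.1% SRB, read at 560 nm, 24 h post-dose. HUVEC/PBMC co-culture; signal change in either direction scored relative to DMSO.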

[12] = read-out: Interleukin-1 alpha (IL1a), IL1A (gene 3552); experiment: BSK_LPS_IL1a: BioMAP Diversity Plus: LPS Assay for Interleukin-1 alpha (IL1a) Biomarker Activity (AID 2283080); conditions: primary human HUVEC with PBMC; actives raise or lower the signal
Procedure, shortened: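 Readout is IL-1a level by ELISA, 24 h post-dose, fitted as gain or loss relative to DMSO. System: LPS-activated human primary co-culture of vascular endothelium and peripheral blood mononuclear cells, with parallel SRB total-protein cytotoxicity.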

[13] = read-out: Monocyte Chemoattractant Protein-1 (MCP1), CCL2 (gene 6347); experiment: BSK_LPS_MCP1: BioMAP Diversity Plus: LPS Assay for Monocyte Chemoattractant Protein-1 (MCP1) Biomarker Activity (AID 2283081); conditions: primary human HUVEC with PBMC; actives raise or lower the signal;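 as to AC50: secreted MCP-1 protein quantified by ELISA in culture supernatant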
Procedure, shortened: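 Secreted MCP-1 read by ELISA at 24 h post-dosing in an LPS-activated co-culture of endothelial cells with peripheral blood mononuclear cells. Fits run in both directions, DMSO as baseline; parallel SRB staining tracks overt cytotoxicity.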

[14] = read-out: Macrophage colony-stimulating factor (MCSF), CSF1 (gene 1435); experiment: BSK_LPS_MCSF: BioMAP Diversity Plus: LPS Assay for Macrophage colony-stimulating factor (MCSF) Biomarker Activity (AID 2283083); conditions: primary human HUVEC with PBMC; actives raise or lower the signal
Procedure, shortened: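 Bidirectional fitting against DMSO was applied to M-CSF levels read by ELISA at 24 h post-dose. The system pairs human umbilical vein endothelium with peripheral blood mononuclear cells; parallel SRB staining tracked cytotoxicity.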

[15] = read-out: Tissue Factor, F3 (gene 2152); experiment: BSK_LPS_TissueFactor: BioMAP Diversity Plus: LPS Assay for Tissue Factor Biomarker Activity (AID 2283084); conditions: primary human HUVEC with PBMC; actives raise or lower the signal
Procedure, shortened: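 Compound was added to an endothelial cell/PBMC co-culture, and after 24 h tissue factor (CD142) was read by ELISA. Gain or loss of signal was fitted against a DMSO baseline, and parallel SRB staining (560 nm) tracked overt cytotoxicity.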

[16] = read-out: E-selectin (Homo sapiens) (UniProt P16581); experiment: BSK_LPS_Eselectin: BioMAP Diversity Plus: LPS Assay for Eselectin Biomarker Activity (AID 2283077); conditions: primary human HUVEC with PBMC; actives raise or lower the signal
Procedure, shortened: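 E-selectin ELISA on LPS-stimulated endothelial cell/PBMC co-cultures, read 24 h post-treatment; gains and losses fitted against DMSO. Parallel SRB staining (0.1% SRB after 10% TCA fixation, 560 nm) flags overt cytotoxicity.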

[17] = read-out: Interleukin-8 (IL8), CXCL8 (gene 3576); experiment: BSK_LPS_IL8: BioMAP Diversity Plus: LPS Assay for Interleukin-8 (IL8) Biomarker Activity (AID 2283078); conditions: primary human HUVEC with PBMC; actives raise or lower the signal
Procedure, shortened: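 ELISA read-out of IL-8 after 24 h chemical treatment of LPS-activated endothelial/PBMC human primary co-cultures. Changes either up or down relative to DMSO; overt cytotoxicity checked by sulforhodamine B staining in parallel wells.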

[18] = read-out: Matrix Metallopeptidase 9 (MMP9), MMP9 (gene 4318); experiment: BSK_KF3CT_MMP9: BioMAP Diversity Plus: KF3CT Assay for Matrix Metallopeptidase 9 (MMP9) Biomarker Activity (AID 2283074); conditions: primary human keratinocytes with fibroblasts; actives raise or lower the signal;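 also: MMP9 protein level quantified by ELISA in the co-culture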
Procedure, shortened: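 MMP-9 quantified by ELISA after 24 h chemical treatment of primary human skin keratinocyte/fibroblast co-cultures; gain or loss fitted against DMSO, with parallel SRB staining (0.1% SRB, 560 nm) for overt cytotoxicity.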

[19] = BSK_LPS_PGE2: BioMAP Diversity Plus: LPS Assay for Prostaglandin E2 (PGE2) Biomarker Activity (AID 2283082); conditions: primary human HUVEC with PBMC; actives raise or lower the signal;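 as to AC50: secreted prostaglandin E2 measured by ELISA in LPS-stimulated co-culture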
Procedure, shortened: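 PGE2 release measured by ELISA in an LPS-activated co-culture of human umbilical vein endothelial cells and peripheral blood mononuclear cells, read at 24 h post-dosing. DMSO served as baseline for bidirectional curve fitting.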

Measured: AC50

E-selectin (Homo sapiens), sequence (P16581 whole entry, looked up): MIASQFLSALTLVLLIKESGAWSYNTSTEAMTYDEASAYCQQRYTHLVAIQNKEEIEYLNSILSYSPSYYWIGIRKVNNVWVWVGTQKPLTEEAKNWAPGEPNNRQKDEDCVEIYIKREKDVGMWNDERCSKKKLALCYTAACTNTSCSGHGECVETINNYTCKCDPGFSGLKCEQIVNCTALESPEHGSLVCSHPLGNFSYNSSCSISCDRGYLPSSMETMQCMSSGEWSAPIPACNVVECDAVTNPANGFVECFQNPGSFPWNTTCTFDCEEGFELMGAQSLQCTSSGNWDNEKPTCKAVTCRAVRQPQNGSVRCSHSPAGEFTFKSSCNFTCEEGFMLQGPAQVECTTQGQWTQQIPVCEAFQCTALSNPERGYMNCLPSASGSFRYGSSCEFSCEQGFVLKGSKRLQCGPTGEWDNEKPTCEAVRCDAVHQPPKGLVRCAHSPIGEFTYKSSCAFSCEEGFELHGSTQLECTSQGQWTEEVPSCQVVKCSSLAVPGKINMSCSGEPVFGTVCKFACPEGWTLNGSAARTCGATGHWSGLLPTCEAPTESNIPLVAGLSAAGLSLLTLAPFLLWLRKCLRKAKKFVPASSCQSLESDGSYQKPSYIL

BrCCBr
inactive: [1] | [2] | [3] | [4] | [5] | [6] | [7] | [8] | [9] | [10] | CD40, CD40 (gene 958) | [11] | [12] | [13] | [14] | [15]

COP(=S)(OC)Oc1c(Cl)cc(C)cc1Cl
active: [1] 20000 nM | [11] 27700 nM | [12] 108 nM
inactive: [2] | [3] | [4] | [5] | [6] | [7] | [8] | [9] | [10] | CD40, CD40 (gene 958) | [13] | [14] | [15]

CC(=O)OC(c1ccccc1)C(Cl)(Cl)Cl (configuration not stated)
active: [12] 17600 nM
inactive: [1] | [2] | [3] | [4] | [5] | [6] | [7] | [9] | [10] | CD40, CD40 (gene 958) | [16] | [17] | [11] | [12] | [13] | [14] | [15]

CC(=O)[O][Hg][c]1ccccc1
active: [1] 511 nM | [2] 183 nM | [3] 467 nM | [4] 148 nM | [5] 617 nM | [6] 707 nM | [7] 148 nM | [8] 146 nM | [18] 189 nM | [10] 625 nM | CD40, CD40 (gene 958) 1620 nM | [16] 3350 nM | [11] 1090 nM | [12] 1250 nM | [13] 1700 nM | [19] 149 nM | [14] 989 nM | [15] 1990 nM

CC(C)c1ccc(CO)cc1
inactive: [1] | [2] | [3] | [4] | [5] | [6] | [7] | [8] | [9] | [10] | CD40, CD40 (gene 958) | [16] | [11] | [12] | [13] | [14] | [15]

O=C(Nc1ccc2[nH]ccc2c1)c1cc2cc(F)ccc2n1Cc1cccc(F)c1
active: [1] 2650 nM | [2] 2690 nM | [3] 8140 nM | [4] 7210 nM | [5] 5910 nM | [6] 6680 nM | [7] 7190 nM | [8] 6880 nM | [9] 6520 nM | [10] 8640 nM | CD40, CD40 (gene 958) 8350 nM | [11] 13200 nM | [12] 7970 nM | [13] 10400 nM | [14] 14000 nM | [15] 8590 nM

Oc1ccc(-c2ccccc2)cc1
inactive: [1] | [2] | [3] | [4] | [5] | [7] | [8] | [10] | CD40, CD40 (gene 958) | [17] | [11] | [12] | [13] | [19] | [14] | [15]
active: [6] 11500 nM | [9] 16 nM

Cc1ccccc1N
inactive: [1] | [2] | [3] | [4] | [5] | [6] | [7] | [8] | [9] | [10] | CD40, CD40 (gene 958) | [11] | [12] | [13] | [19] | [14] | [15]

NC(=O)O
inactive: [1] | [2] | [3] | [4] | [5] | [6] | [7] | [8] | [9] | [10] | CD40, CD40 (gene 958) | [11] | [12] | [13] | [14] | [15]
